Results on one sequence are retold here after article PMC7862700, “An all-to-all approach to the identification of sequence-specific readers for epigenetic DNA modifications on cytosine”.

Holding throughout (experiment): DAPPL (digital affinity profiling via proximity ligation, sequencing); 10 mM Tris-HCl pH 7.5, 50 mM NaCl, 1 mM DTT, 4% glycerol, room temperature, 30 min; GST-TFs on glutathione beads, 16-mer random dsDNA library, 0.1% formaldehyde crosslink after washing; high values mean tight binding
Conditions in all cases: protein: recombinant; tags: N-terminal GST; dsDNA, one strand shown

One experiment concerns the target T1, ELK1 (Homo sapiens, UniProt P19419 1-428).
T1 sequence: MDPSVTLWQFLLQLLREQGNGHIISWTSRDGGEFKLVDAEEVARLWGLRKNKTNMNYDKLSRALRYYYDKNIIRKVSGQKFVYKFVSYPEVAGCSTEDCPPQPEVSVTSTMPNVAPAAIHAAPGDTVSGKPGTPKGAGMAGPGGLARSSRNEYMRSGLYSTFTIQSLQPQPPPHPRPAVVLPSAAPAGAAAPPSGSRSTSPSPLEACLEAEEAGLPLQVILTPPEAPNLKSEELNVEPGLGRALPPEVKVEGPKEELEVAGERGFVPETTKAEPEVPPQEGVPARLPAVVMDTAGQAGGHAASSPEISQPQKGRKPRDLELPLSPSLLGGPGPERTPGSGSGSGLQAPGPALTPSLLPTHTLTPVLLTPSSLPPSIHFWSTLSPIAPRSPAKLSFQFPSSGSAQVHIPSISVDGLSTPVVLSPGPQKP
A digest of the protocol: (§1)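 A tag-only sample was pooled with DNA-barcoded human transcription factors that had been expressed in yeast as GST fusions and captured on glutathione beads. The pools were incubated for 30 min at room temperature with 200 nmole of a random double-stranded 16-mer DNA library in Tris/NaCl/DTT/glycerol buffer, then washed, crosslinked with 0.1% formaldehyde, proximity-ligated (BsaI/T4 ligase, 1 h, 37 °C), PCR-amplified and sequenced on an Illumina NextSeq500. Binding signal is each hexamer's read frequency for a factor divided by its frequency for the tag-only sample.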

A further experiment deals with T2, GABPA (Homo sapiens, UniProt Q06546 1-454).
T2 sequence: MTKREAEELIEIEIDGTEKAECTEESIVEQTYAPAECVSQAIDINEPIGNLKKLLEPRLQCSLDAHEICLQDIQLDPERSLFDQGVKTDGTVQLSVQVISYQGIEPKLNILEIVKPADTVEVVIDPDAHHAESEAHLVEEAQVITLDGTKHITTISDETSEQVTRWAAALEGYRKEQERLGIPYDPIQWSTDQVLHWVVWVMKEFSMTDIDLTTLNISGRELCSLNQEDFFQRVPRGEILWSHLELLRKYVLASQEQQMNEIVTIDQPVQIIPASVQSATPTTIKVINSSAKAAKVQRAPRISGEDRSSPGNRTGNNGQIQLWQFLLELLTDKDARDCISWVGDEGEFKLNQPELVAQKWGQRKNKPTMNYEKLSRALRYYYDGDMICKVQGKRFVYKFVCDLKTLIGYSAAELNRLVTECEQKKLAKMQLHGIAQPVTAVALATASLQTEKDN
A digest of the protocol: as §1

For another experiment, the target named is T3, ERG (Homo sapiens, UniProt P11308 1-479).
T3 sequence: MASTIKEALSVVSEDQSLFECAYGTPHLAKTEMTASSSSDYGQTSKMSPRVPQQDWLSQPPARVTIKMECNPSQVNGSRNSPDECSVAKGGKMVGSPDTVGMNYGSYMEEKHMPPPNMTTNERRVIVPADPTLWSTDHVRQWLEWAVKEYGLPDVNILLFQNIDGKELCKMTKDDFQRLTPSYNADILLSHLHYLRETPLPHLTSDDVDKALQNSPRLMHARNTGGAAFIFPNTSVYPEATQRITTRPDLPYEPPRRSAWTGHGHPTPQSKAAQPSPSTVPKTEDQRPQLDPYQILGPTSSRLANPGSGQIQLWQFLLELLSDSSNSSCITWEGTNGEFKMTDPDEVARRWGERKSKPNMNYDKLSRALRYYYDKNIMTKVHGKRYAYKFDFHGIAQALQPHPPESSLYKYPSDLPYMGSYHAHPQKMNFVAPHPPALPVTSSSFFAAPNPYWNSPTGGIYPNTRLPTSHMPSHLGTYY
A digest of the protocol:
as §1

For a further experiment, the target named is ELF1 (Homo sapiens, UniProt P32519 1-619). A digest of the protocol: as §1
Chain of ELF1 (P32519 whole entry): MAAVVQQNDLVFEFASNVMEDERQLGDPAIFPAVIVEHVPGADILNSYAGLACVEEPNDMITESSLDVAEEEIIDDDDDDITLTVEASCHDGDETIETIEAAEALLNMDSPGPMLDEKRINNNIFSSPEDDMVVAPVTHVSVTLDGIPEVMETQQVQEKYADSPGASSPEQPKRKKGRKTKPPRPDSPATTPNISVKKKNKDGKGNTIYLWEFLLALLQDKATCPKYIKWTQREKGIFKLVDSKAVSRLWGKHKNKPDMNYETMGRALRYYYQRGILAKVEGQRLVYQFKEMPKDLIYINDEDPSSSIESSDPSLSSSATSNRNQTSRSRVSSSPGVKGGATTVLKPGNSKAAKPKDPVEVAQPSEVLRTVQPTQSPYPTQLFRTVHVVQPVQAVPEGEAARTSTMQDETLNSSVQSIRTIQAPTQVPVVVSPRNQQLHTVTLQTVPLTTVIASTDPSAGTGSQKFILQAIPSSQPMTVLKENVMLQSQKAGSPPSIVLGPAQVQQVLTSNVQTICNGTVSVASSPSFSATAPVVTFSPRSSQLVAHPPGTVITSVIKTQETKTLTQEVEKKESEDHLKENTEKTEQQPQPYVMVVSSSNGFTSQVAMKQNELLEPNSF
A further experiment has as its target T4, EHF (Homo sapiens, UniProt Q9NZC4 1-300).
T4 sequence: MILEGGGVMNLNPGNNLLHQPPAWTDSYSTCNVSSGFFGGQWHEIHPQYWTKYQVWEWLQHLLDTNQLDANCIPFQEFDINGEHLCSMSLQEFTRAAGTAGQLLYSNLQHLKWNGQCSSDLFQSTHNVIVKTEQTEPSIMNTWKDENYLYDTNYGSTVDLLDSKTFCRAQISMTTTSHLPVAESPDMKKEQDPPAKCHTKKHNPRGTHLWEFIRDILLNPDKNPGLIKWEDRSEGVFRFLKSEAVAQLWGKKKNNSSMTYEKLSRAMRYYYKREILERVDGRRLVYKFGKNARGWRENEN
A digest of the protocol: as §1

A further experiment concerns the target SPIB (Homo sapiens, UniProt Q01892 1-262). Summed up: as §1
The target of a further experiment is T5, ELK3 (Homo sapiens, UniProt P41970 1-407).
T5 sequence: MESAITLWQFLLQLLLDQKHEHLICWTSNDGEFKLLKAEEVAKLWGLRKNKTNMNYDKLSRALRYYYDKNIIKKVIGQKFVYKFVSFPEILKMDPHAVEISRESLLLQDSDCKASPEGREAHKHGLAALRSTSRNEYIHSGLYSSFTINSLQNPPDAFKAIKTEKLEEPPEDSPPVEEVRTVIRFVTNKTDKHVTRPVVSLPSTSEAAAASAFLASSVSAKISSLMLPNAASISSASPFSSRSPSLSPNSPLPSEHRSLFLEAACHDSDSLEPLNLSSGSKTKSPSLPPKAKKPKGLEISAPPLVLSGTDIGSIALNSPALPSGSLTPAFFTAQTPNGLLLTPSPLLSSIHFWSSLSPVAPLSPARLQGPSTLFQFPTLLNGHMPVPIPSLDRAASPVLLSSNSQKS
Summed up:
as §1

A further experiment has as its target T6, SPIC (Homo sapiens, UniProt Q8N5J4 1-248).
T6 sequence: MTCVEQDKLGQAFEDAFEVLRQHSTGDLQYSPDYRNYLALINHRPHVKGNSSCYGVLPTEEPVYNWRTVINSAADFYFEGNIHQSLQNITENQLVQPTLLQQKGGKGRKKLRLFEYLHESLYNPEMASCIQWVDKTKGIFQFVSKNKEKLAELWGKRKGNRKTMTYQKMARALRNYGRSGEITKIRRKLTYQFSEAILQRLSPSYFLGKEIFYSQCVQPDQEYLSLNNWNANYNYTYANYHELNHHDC
A digest of the protocol:
as §1

The target of the next experiment is T7, ELK4 (Homo sapiens, UniProt P28324-2 1-405).
T7 sequence: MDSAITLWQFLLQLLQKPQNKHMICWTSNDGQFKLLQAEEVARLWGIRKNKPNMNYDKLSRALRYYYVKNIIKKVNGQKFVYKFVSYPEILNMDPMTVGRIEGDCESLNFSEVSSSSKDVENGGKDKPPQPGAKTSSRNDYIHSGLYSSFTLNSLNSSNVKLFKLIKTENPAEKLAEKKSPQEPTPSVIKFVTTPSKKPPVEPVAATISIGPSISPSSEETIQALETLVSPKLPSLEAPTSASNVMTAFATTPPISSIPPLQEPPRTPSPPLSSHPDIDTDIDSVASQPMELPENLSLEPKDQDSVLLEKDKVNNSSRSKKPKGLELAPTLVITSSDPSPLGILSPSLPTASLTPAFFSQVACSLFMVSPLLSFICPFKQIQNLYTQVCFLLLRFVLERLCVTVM
A digest of the protocol:
as §1

A further experiment deals with T8, ELF3 (Homo sapiens, UniProt P78545 1-371).
T8 sequence: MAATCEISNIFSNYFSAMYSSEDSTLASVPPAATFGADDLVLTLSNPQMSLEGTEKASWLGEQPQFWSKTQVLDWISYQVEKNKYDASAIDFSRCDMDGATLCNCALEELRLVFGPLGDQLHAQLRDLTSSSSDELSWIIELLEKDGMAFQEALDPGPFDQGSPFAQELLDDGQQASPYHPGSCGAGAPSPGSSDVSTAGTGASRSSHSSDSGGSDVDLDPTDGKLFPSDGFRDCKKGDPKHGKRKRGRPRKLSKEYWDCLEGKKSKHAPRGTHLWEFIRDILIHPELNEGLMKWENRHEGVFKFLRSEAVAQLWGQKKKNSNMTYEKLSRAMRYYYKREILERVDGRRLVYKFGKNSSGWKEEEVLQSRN
A digest of the protocol: as §1

Another experiment has as its target ETV1 (Homo sapiens, UniProt P50549 1-477). A digest of the protocol: as §1
For the next experiment, the target named is T9, ETV3L (Homo sapiens, UniProt Q6ZN32 1-361).
T9 sequence: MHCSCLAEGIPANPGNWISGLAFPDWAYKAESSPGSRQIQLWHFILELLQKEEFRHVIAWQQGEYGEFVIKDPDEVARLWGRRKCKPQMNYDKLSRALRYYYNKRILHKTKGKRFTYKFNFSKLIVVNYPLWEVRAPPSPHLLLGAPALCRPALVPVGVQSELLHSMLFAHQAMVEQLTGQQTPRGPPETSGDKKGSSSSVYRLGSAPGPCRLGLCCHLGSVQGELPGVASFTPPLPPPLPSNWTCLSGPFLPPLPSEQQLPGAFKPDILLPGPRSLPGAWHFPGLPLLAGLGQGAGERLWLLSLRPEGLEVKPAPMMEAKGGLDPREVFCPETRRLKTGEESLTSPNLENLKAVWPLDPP
Summed up:
as §1

In the next experiment the target is T10, ETV7 (Homo sapiens, UniProt Q9Y603 1-341).
T10 sequence: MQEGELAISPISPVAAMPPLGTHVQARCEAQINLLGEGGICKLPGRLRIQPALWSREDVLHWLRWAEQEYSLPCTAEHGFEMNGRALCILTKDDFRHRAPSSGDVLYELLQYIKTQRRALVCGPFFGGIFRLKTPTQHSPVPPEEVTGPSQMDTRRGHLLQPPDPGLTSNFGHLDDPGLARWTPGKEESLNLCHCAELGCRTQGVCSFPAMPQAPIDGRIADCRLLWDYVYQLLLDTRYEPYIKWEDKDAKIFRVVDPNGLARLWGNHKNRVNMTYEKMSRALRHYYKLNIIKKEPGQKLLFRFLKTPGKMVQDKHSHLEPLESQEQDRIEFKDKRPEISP
Summed up: as §1

A further experiment concerns the target T11, ETV3 (Homo sapiens, UniProt P41162-2 1-143).
T11 sequence: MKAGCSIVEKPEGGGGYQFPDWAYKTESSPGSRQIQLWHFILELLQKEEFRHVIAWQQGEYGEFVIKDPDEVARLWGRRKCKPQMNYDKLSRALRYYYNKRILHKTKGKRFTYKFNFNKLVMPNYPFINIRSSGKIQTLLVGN
Summed up: as §1

In a further experiment the target is ETV6 (Homo sapiens, UniProt P41212 1-452). A digest of the protocol: as §1
Chain of ETV6 (P41212 whole entry): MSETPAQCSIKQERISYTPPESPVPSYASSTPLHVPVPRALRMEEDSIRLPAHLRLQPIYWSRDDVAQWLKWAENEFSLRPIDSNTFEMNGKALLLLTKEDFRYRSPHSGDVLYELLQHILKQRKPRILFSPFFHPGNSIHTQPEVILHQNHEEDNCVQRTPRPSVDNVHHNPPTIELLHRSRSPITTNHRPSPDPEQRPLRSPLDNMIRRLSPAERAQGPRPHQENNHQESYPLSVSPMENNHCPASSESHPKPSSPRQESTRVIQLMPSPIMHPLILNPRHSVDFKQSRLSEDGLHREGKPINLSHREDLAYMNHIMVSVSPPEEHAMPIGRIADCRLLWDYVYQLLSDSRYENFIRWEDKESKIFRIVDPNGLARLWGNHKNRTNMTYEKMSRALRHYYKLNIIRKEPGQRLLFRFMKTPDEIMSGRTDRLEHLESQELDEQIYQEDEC

Chain of SPIB (Q01892 whole entry): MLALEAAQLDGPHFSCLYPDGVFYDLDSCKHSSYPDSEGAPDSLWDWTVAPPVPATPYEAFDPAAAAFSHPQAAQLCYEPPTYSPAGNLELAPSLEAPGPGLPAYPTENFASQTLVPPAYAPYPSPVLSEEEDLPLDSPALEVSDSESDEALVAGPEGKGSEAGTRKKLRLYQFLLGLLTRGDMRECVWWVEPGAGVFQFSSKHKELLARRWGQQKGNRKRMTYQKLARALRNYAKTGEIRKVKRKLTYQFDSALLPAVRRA
Chain of ETV1 (P50549 whole entry): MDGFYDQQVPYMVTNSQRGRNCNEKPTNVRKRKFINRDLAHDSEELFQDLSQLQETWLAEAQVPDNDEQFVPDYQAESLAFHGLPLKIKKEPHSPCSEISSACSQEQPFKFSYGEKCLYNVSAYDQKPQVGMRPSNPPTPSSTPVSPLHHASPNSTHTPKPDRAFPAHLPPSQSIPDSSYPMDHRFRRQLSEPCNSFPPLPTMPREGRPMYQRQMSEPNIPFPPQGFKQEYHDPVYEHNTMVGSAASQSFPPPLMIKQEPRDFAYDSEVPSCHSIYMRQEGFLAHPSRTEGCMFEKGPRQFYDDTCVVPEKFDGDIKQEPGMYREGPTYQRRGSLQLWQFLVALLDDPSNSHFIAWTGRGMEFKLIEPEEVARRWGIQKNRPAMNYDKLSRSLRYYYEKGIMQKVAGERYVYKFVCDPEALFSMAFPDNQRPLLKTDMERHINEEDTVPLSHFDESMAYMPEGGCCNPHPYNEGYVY

Turning to TAAAGG, the binding signal with ELK1 is 1.03 fold enrichment (6-mer frequency, TF over GST control); with GABPA it was 1.03 fold enrichment (6-mer frequency, TF over GST control); with ERG, 1.03 fold enrichment (6-mer frequency, TF over GST control); in the experiment with ELF1, 1.08 fold enrichment (6-mer frequency, TF over GST control); in the experiment with EHF it was 1.12 fold enrichment (6-mer frequency, TF over GST control); in the experiment with SPIB, 1.03 fold enrichment (6-mer frequency, TF over GST control). The binding signal was 1.1 fold enrichment (6-mer frequency, TF over GST control) in the experiment with ELK3; 1.11 fold enrichment (6-mer frequency, TF over GST control) with SPIC; 1.07 fold enrichment (6-mer frequency, TF over GST control) in the experiment with ELK4; 1.1 fold enrichment (6-mer frequency, TF over GST control) in the experiment with ELF3; 1.03 fold enrichment (6-mer frequency, TF over GST control) with ETV1; 1.04 fold enrichment (6-mer frequency, TF over GST control) with ETV3L. Besides, the binding signal with ETV7 was 1.09 fold enrichment (6-mer frequency, TF over GST control); with ETV3, 1.09 fold enrichment (6-mer frequency, TF over GST control); with ETV6, 1.07 fold enrichment (6-mer frequency, TF over GST control).
